Compound activity from PubChem BioAssay.
WRN inhibitor: qHTS for Inhibitors of WRN Helicase. Bifunctional 3'-5' exonuclease/ATP-dependent helicase WRN (Homo sapiens), Q14191. 360,000 compounds, 0.46% hits. Potency, µM (highest dose often 114 µM), hits mostly inhibitors. WRN helicase unwinding, fluorescent forked duplex, kinetic; further: nearly all actives have a fitted effect of over 55% in size
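WRN at 20 nM final preincubated with compound 15 min at room temperature; reaction started with 100 nM fluorophore/quencher forked duplex oligonucleotide and 2 mM ATP final. Unwinding followed kinetically by red fluorescence (ex 525, em 598 nm).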
POLB inh: qHTS Assay for Inhibitors of DNA Polymerase Beta | P06746 | Pol beta primer extension/strand displacement, fluorescence kinetic | Potency, µM (titrated, usually from 114 µM), usual class: inhibitors | 340,000 compounds, 1.3% hits
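Enzyme-only controls used 10 nM Pol beta; buffer lacking enzyme served as negative control. Compound preincubated 15 min, then 50 nM substrate added; 0 and 10 min reads at room temperature.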
Pol eta inh-1: qHTS for Inhibitors of Polymerase Eta. recombinant Pol eta, fluorescent DNA replication assay. Potency, µM (top dose mostly 114 µM), hits mostly inhibitors. 390,000 compounds, 1.2% hits. DNA polymerase eta (Homo sapiens), Q9Y253
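Pol eta at 10 nM preincubated with compounds 15 min at room temperature; reaction started with fluorescent substrate (50 nM final) and read kinetically at 0 and 10 min.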
Pol kappa inh-1: qHTS for Inhibitors of Polymerase Kappa; DNA polymerase kappa (Homo sapiens), Q9UBT6; purified Pol kappa, fluorescent DNA synthesis assay, 10 min; Potency, µM (top dose mostly 107 µM), most hits filed as inhibitors; 400,000 compounds, 0.53% hits
Target sequence (Q9UBT6 whole entry, looked up): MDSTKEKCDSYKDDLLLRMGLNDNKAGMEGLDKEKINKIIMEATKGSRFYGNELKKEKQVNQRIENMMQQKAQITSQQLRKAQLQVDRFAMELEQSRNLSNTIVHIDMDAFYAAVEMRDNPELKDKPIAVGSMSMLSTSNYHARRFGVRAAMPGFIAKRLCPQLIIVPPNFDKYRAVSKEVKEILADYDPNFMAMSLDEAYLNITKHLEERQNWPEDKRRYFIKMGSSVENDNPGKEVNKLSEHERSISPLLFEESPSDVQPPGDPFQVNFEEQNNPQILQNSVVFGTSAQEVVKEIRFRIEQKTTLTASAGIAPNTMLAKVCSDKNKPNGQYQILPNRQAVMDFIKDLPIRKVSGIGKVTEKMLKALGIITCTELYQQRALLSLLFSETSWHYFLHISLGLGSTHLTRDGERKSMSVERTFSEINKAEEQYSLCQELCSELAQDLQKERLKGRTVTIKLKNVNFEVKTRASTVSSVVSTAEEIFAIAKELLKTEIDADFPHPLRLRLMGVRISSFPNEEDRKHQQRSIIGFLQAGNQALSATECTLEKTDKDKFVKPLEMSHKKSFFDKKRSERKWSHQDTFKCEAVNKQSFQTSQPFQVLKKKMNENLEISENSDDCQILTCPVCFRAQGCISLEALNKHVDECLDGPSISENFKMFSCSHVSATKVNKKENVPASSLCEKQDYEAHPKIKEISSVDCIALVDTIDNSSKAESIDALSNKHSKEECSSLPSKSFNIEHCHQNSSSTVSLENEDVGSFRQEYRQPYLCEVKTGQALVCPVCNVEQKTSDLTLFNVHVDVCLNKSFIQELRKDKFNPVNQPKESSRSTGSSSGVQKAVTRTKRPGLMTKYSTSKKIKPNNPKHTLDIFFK
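50 nM final substrate added after 15 min RT preincubation of 10 nM Pol kappa with compound; fluorescence read at 0 and 10 min.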
POLI inh: qHTS for Inhibitors of Polymerase Iota; Pol iota fluorescent replication assay, 10 min; Potency, µM (top dose mostly 115 µM), usual class: inhibitors; 390,000 compounds, 1% hits; AID 588590, 2011
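Pol iota at 10 nM preincubated 15 min with compounds at room temperature; reaction started with fluorescent substrate, 50 nM final. Fluorescence read kinetically at 0 and 10 min; buffer-only wells as negative control.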
FEN1 inh: qHTS Assay for the Inhibitors of Human Flap endonuclease 1 (FEN1); P39748; Recombinant FEN1 flap cleavage, fluorescence, 15 min; Potency, µM (titrated, usually from 114 µM), most hits filed as inhibitors; 390,000 compounds, 0.35% hits; AID 588795, 2011; further: nearly all actives have a fitted effect of over 65% in size
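Enzyme 10 nM, 15 min RT preincubation with compound; start with substrate 50 nM final; reads at 0 and 15 min; qHTS titration, four-parameter Hill fit.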
TbPGK inh: qHTS for inhibitors of Phosphogylcerate Kinase: Hit Validation Screen. shares compounds with Pol kappa inh-1. TbPGK coupled GAPDH assay, Kinase-Glo luminescence. Potency, µM (highest dose often 57.5 µM), usual class: inhibitors. 500 compounds, 79% hits; further: nearly all actives have a fitted effect of over 65% in size
POLI cherry-pick: qHTS for Inhibitors of Polymerase Iota: Confirmatory Assay for Cherry-picked Compounds; shares compounds with Pol kappa inh-1; Pol iota primer extension, TAMRA/BHQ fluorescence; Potency, µM, actives largely listed as inhibitors; 1,500 compounds, 77% hits
Pol kappa inh-2: qHTS for Inhibitors of Polymerase Kappa: Confirmatory Assay for Cherry-picked Compounds | shares compounds with Pol eta inh-1 | purified Pol-kappa, fluorescent strand-displacement substrate | Potency, µM, most hits filed as inhibitors | 920 compounds, 76% hits | AID 720501, 2013
Pol eta inh-2: qHTS for Inhibitors of Polymerase Eta: Confirmatory Assay for Cherry-picked Compounds. shares compounds with Pol eta inh-1. Pol eta primer extension, TAMRA/BHQ fluorescence, 10 min. Potency, µM, hits mostly inhibitors. 2,600 compounds, 64% hits. AID 720502, 2013
Of the large screens only hits and unclear results are named; the others gave an inactive call (follow-up assays come after a bar, where shown). Shown are actives, neighbours in structure and some others; about 2.4% of the full set was active somewhere. The call rests on the fitted dose curve; in most records, active means well fitted curve in the direction sought with a large enough effect; inconclusive means small, poorly fitted or top-dose-only effect, or another doubt; inactive means no such curve, though single readings can be large; an effect the other way counts as inactive or inconclusive.

Cc1cc(=O)oc2cc(OCC(=O)NCc3ccco3)ccc12	none
O=C(CSCC(=O)c1ccc([N+](=O)[O-])cc1)c1ccc([N+](=O)[O-])cc1	none (no result: POLB inh, Pol eta inh-1, Pol kappa inh-1, POLI inh, FEN1 inh)
COc1cc(-c2noc(C)c2/C=C/c2ccc(C(=O)O)cc2)cc(OC)c1OC	WRN inhibitor inconclusive, POLB inh 14µM, Pol eta inh-1 13µM, Pol kappa inh-1 71µM, POLI inh inconclusive | POLI cherry-pick 42 | Pol eta inh-2 27
COc1ccc(N2Cc3cccc(C(=O)Nc4cccc(F)c4)c3C2=O)cc1	POLB inh 14µM, Pol kappa inh-1 inconclusive, POLI inh 79µM (no result: WRN inhibitor, Pol eta inh-1) | POLI cherry-pick 38 | Pol kappa inh-2 12 | Pol eta inh-2 76
Cc1ccc(/C=C(\C#N)C(=O)NCC2CCCO2)o1 (stereo unspecified)	none
CC(C)(O)c1ccccc1CC[C@@H](SCC1(CC(=O)O)CC1)c1cccc(/C=C/c2ccc3ccc(Cl)cc3n2)c1	Pol eta inh-1 inconclusive, POLI inh 44.7µM (no result: POLB inh) | POLI cherry-pick inconclusive | Pol kappa inh-2 84.4
COc1cccc(NC(=O)c2cc(-c3ccco3)nc3ccccc23)c1	Pol eta inh-1 inconclusive, Pol kappa inh-1 inconclusive, POLI inh inconclusive (no result: POLB inh)
NC(=O)COC(=O)c1ccccc1OCC(=O)Nc1ccc(Br)cc1	none (no result: WRN inhibitor, POLB inh, Pol eta inh-1)
CCOC(=O)c1ccc(N/N=C/c2cc(Br)cc([N+](=O)[O-])c2O)cc1	Pol eta inh-1 25µM | POLI cherry-pick 67 | Pol eta inh-2 inconclusive
COc1ccccc1C(=O)NC1(C(F)(F)F)C(=O)NC(C)=C1C#N (stereo unspecified)	POLI inh inconclusive (no result: WRN inhibitor)
C/C=C/C=C\C(=O)Nc1cccc(C2=NOC3(C2)C[C@@H](C(N)=O)N(C(=O)/C(C)=C/C)C3)c1 (stereo partly specified)	WRN inhibitor inconclusive, Pol eta inh-1 18µM, Pol kappa inh-1 50µM, POLI inh 16µM | POLI cherry-pick 11 | Pol eta inh-2 17
O=C(O)COc1ccc2c(c1)O/C(=C\c1ccco1)C2=O	WRN inhibitor inconclusive, POLB inh 32µM, Pol eta inh-1 5µM, Pol kappa inh-1 79µM, POLI inh 11µM, FEN1 inh inconclusive | POLI cherry-pick 27 | Pol kappa inh-2 6.7 | Pol eta inh-2 30
CC1CCCCC1NC(=O)COC(=O)c1c2c(nc3ccccc13)/C(=C\c1ccco1)CC2 (stereo unspecified)	WRN inhibitor inconclusive, Pol eta inh-1 10µM, Pol kappa inh-1 22µM, POLI inh 3.2µM, FEN1 inh 50µM (no result: POLB inh) | POLI cherry-pick 60 | Pol kappa inh-2 21 | Pol eta inh-2 34
O=C(COc1ccccc1[N+](=O)[O-])OCCCOC(=O)COc1ccccc1[N+](=O)[O-]	none
O=C1CCCC2=C1C(c1ccc(O)c(O)c1)Nc1ccc3ncccc3c12 (stereo unspecified)	WRN inhibitor inconclusive, POLB inh 11µM, Pol eta inh-1 35µM, Pol kappa inh-1 40µM, POLI inh 13µM, FEN1 inh inconclusive | POLI cherry-pick inconclusive | Pol eta inh-2 inconclusive
CCc1n[nH]c(=S)n1/N=C/c1cc(OC)cc([N+](=O)[O-])c1O	WRN inhibitor inconclusive, Pol eta inh-1 20µM, POLI inh inconclusive | POLI cherry-pick 33.6 | Pol eta inh-2 60.1
